Bioassay records: PubChem BioAssay, University of Kansas High Throughput Screening Laboratory
The sample as a whole holds a higher share of hits than the screen did.
mHTT-CaM PPI inh: disrupts binding of mutant huntingtin to calmodulin; hit rate 3.6% among 190,000; P42858; inhibition, % at 15 µM; AlphaScreen His-mHTT/GST-CaM binding, luminescence;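 further: 0% = both proteins with DMSO and 100% = one protein alone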
Pf apPOL inh: Pf-apPOL DNA polymerase inhibition; Recombinant Pf-apPOL, molecular beacon fluorescence, 1.5 h; inhibition, % at 10 µM; hit rate 0.25% among 210,000; AID 1794808
* hit, by the source's call; · = no result given; + = active, no number. No stated cut-off is given here; in the data, active means inhibition above about 50%; inactive means the rest.

SMILES	mHTT-CaM PPI inh	Pf apPOL inh
COc1cc(/C=C2/C(=O)N(c3ccc(C)c(Cl)c3)N=C2C)ccc1O	52*	-2
CCOC(=O)CC1(NC(=O)N2CCCC2c2c(C)noc2C)CCCCC1 (centres undefined)	-4	2
O=C1CCN(Cc2ccccc2)CCN1[C@H](CSc1ccccc1)Cc1ccccc1	38	-3
CC(=O)NCCOc1ccc(NC(C)=O)cc1	2	-6
Cc1ccc(N=Cc2cc(Br)cc(Cl)c2O)c(O)c1	38	1
CCNC(=O)c1nc(N2CCCC2)c2c(C)scc2n1	26	-4
O=[N+]([O-])c1ccc2[nH]c3c(c2c1)CCCC3NC1Cc2ccccc2C1 (centres undefined)	93*	-2
O=C(C1CC(=O)N(c2ccc(F)c(Cl)c2)C1)N1CCNc2ccccc2C1 (centres undefined)	2	-4
CC1Cc2ccccc2N1C(=O)c1ccc(N2CCCCC2)c([N+](=O)[O-])c1 (centres undefined)	63*	1
O=c1cc(-c2ccccc2)c2ccc(O)c(CN3CCOCC3)c2o1	-10	2
O=C(Cc1cccc(F)c1)N1CCC(n2c(C3CCCC3)nc3cccnc32)C1 (centres undefined)	8	0
O=C(Nc1ccc(Cl)cc1)C1CC(=O)N(CCc2c[nH]c3ccc(F)cc23)C1 (centres undefined)	20	3
CCCC1CCC2(CCCN2CCOC(=S)Nc2ccccc2Cl)CC1 (centres undefined)	-8	-9
O=C1C(Nc2cccc(Cl)c2)=C(N2CCCCC2)C(=O)c2ccccc21	68*	1
CCc1ccc(C2=CC(c3ccc(Cl)cc3)n3ncnc3N2)cc1 (centres undefined)	27	-3
O=C(NCCc1c[nH]c2ccccc12)C(c1ccccc1)n1cccc1 (centres undefined)	96*	2
O=C1CC(c2ccccc2Cl)CC2=C1C(c1ccc(F)cc1)Nc1ccccc1N2 (centres undefined)	57*	-2
O=Cc1cn[nH]c1-c1ccccc1	-6	-4
CN(CCO)CC1COCCN1C(=O)CCC1CCCC1 (centres undefined)	3	-6
O=C(c1ccc2c(c1)OCO2)N1CCCC1c1ccc(Cl)cc1 (centres undefined)	3	-10
COc1ccc(N=Cc2c(O)ccc3oc4c(c23)CCCC4)cc1	4	-4
N#Cc1c(SCC(=O)Nc2nccs2)nsc1SCC(=O)Nc1nccs1	-1	-4
Cc1cccc(N=Cc2cc(Cl)cc(Cl)c2O)c1C	·	6
Cc1ccc(-c2nc(C=Nc3cc(Cl)c(Cl)cc3Cl)c(O)o2)cc1	0	2
Cn1cccc1/C=N/Nc1ccc(F)cc1	+	·
SMILES	mHTT-CaM PPI inh	Pf apPOL inh
O=C1c2ccccc2C(=O)c2c([N+](=O)[O-])ccc(Cl)c21	8	0
CCCC1CCC2(CCCN2CCOC(=S)Nc2cccc(Cl)c2)CC1 (centres undefined)	28	-4
CCn1cc(C(=O)NCc2ccc(F)cc2)c(=O)c2ccc(C)nc21	-6	-3
c1ccc(OCCCOc2ccccc2)cc1	-124	-2
COc1ccc(NC(=O)[C@@H]2CC=C[C@@H]3CCN(Cc4ccc(Cl)c(Cl)c4)C(=O)[C@@H]32)cc1	96*	-6
CC(=O)NCc1csc(C2CCN(S(=O)(=O)c3cc(F)ccc3F)CC2)n1	3	-3
COc1ccc(C2=COC3(CCCN(C(=O)c4ccccc4)C3)C2)cc1 (centres undefined)	65*	-4
Cc1cc(Nc2ccc(Cl)cc2)n2nccc2n1	64*	-4
Cc1ccc(N2NC(=O)/C(=C\c3ccco3)C2=O)cc1Cl	-1	-2
COc1ccc(C=C2SC(=S)N(CCc3ccc(O)cc3)C2=O)c(OC)c1	77*	2
CC12CC3(C)CC(C)(C1)CC(CN=Cc1ccc([N+](=O)[O-])cc1)(C2)C3	-7	4
Cc1ccc(N=C(NN)c2ccc3ccccc3n2)cc1	45	2
COc1ccc(CCCC(=O)Nc2cc(C)ccc2C)cc1	3	11
COc1ccc(C2=NC3(CCCCC3)N(CC(=O)Nc3ccc(F)c(F)c3)C2=O)cc1	98*	-6
O=C(NC1CCCCC1)c1nn2c(c1Cl)NC(c1ccccc1)CC2C(F)(F)F (centres undefined)	7	-6
OC(C#CC(O)(c1ccccc1)c1ccccc1)c1cccs1 (centres undefined)	-1	-4
CCCN(C)C(=O)CC1Sc2ncccc2N(CC)C1=O (centres undefined)	-3	0
O=S(=O)(NCc1ccc2c(c1)OCO2)c1ccc2[nH]c3c(c2c1)CCCCC3	96*	-5
Cc1cc(NS(=O)(=O)c2ccc(N/C=C/C(=O)c3cccs3)cc2)nc(C)n1	30	-14
Cc1ccc(NC(=O)O[C@@H]2C[C@H]3C[C@@H]2[C@H]2CCCCN2[C@H]3C)cc1	-11	-3
O=C(/C=C/c1ccc2c(c1)OCO2)Nc1c2c(nn1-c1ccc(F)cc1)CSC2	23	-3
CCn1cc(/C=C2\C(=O)NC(=O)N(c3ccc(C)cc3)C2=O)c2ccccc21	53*	47
COc1ccc(NC(=O)CN(Cc2ccccc2)S(=O)(=O)c2ccc(F)cc2)cc1	-7	-4
Clc1cccc(Cl)c1CNc1ccc2c(c1)OCO2	69*	-3
CC(=O)Nc1ccc(Nc2nc(-c3ccccc3)cs2)cc1	44	-2
SMILES	mHTT-CaM PPI inh	Pf apPOL inh
COc1cc(/C=C2\Sc3ccccc3C2=O)cc([N+](=O)[O-])c1O	81*	0
c1ccc(CNc2ncnc3c2c(-c2ccccc2)cn3-c2ccccc2)cc1	27	25
Cc1ccsc1C=C1C(=O)c2ccccc2C1=O	50*	-3
CCOc1cc(/C=C2\Sc3ccccc3C2=O)cc(I)c1O	71*	-6
Nc1c(-c2ccc(Cl)cc2)nnn1-c1cccc(C(F)(F)F)c1	-6	2
Cc1ccccc1Cc1c(C)nc2c(C(=O)NC(C)C)cnn2c1C	71*	-13
Cc1ccc(C(=O)Nc2nnc3ccccn23)s1	91*	-10
COc1cccc(CC(=O)NNC(=O)NC(=O)c2ccccc2Cl)c1	·	54*
O=C(NCc1cccs1)C1CCCN(c2nnc3c(Cl)cccn23)C1 (centres undefined)	8	-2
O=C1C(=Cc2ccc3c(c2)OCO3)Oc2c1ccc1c2CN(Cc2cccnc2)CO1	25	-168
COc1nc(-c2ccccc2)c2cc(Br)ccc2n1	-8	-3
CCCCSc1oc(-c2ccco2)nc1S(=O)(=O)c1ccc(Br)cc1	-6	2
O=C(Nc1ccccc1F)C1CC(=O)N(c2ccc(Br)cc2)C1 (centres undefined)	2	0
CCOc1ccc(C2C3=C(CCCC3=O)Nc3ccc4ncccc4c32)cc1 (centres undefined)	36	-1
CC1CCN(S(=O)(=O)c2ccc(C(=O)Nc3nc4c(s3)Cc3ccccc3-4)cc2)CC1	10	-10
CN1CC(c2noc(C3CC3)n2)C2(CCN(C(=O)Cc3ccc(F)cc3)CC2)C1 (centres undefined)	10	-4
CCCNc1c(N)cc(C(F)(F)F)cc1[N+](=O)[O-]	55*	-41
